Where “and” joins values, the source holds several entries; their conditions need not be identical. Equal entries are not always repeated. Inconclusive results are not listed. Where a structure was tested more than once in an assay, its records may differ in their call. Calls of active or inactive are those of the source. Calls follow the shape of the dose curve; as a rule, active = well fitted cell-killing curve with a large enough effect in the repeat runs; inconclusive = weak or mixed curves, or effect the other way; inactive = flat fitted curve, though single readings scatter.
Assay: Nuclear factor erythroid 2-related factor 2/antioxidant responsive element (Nrf2/ARE) small molecule agonists: qHTS cell viability counter screen in human keratinocytes (AID 1919968); also: nearly all actives have a fitted effect of over 55% in size
Conditions: KeratinoSens HaCaT ARE cells viability, CellTiter-Fluor, 24 h; series mostly up to 92.4 µM; activity change, negative = cytotoxicity: at the top concentration
Outline: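 HaCaT ARE reporter line, 1,500 cells/well; 5 h settle, 37 C/5% CO2; cpd in DMSO pinned; 23 h exposure; CellTiter-Fluor, 1 h; fluorescence.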
% is scaled to controls: 0 for no effect and ±100 for the full control effect; potency is read from the fitted curve at half-maximal effect.

Row | SMILES | activity change, negative = cytotoxicity | Potency
1 | COc1ccc(NC(C)=O)cc1 | -4.11% (inactive) | 
2 | c1cnc2cc3c(cc2n1)C1CNCC3C1 | 2.84% [at 42.5 µM] (inactive) | 
3 | OCc1c2ccccc2cc2ccccc12 | -0.971% (inactive) | 
4 | Oc1ccc(Cl)cc1Sc1cc(Cl)ccc1O |  | 38.5 µM (active)
5 | CCCc1ccccc1 | 7.53% (inactive) | 
6 | CC(=O)CC(C)=O | -0.122% (inactive) | 
7 | C=CC(=O)OCCCCCC | -0.861% (inactive) | 
8 | CC(C)(C)C(=O)OCOP(=O)(COCCn1cnc2c(N)ncnc21)OCOC(=O)C(C)(C)C | -15.6% [at 42.5 µM] (inactive) | 
9 | Oc1ccc(C(c2ccc(O)cc2)C(Cl)(Cl)Cl)cc1 |  | 60.9 µM (active) and 54.5 µM (active)
10 | Nc1cc(S(=O)(=O)O)cc2cc(S(=O)(=O)O)cc(O)c12 | -20.9% (inactive) | 
11 | N=C(N=C(N)N)N1CCOCC1 | -0.753% [at 42.5 µM] (inactive) | 
12 | Oc1c(Cl)ccc(Cl)c1Cl |  | inactive
13 | CC1=CC[C@@]23C[C@@H]1C(C)(C)[C@@H]2CC[C@H]3C | 0.112% (inactive) | 
14 | O=C(O)c1cccc(C(F)(F)F)c1 | -0.35% (inactive) | 
15 | CC(O)Cn1cnc2c1c(=O)n(C)c(=O)n2C (centres undefined) | -0.374% [at 42.5 µM] (inactive) | 
16 | CN(C)CCOC(c1ccc(Cl)cc1)c1ccccn1 (centres undefined) | 2.29% [at 42.5 µM] (inactive) | 
17 | O=C(O)c1cc(-c2ccccc2)nc2ccccc12 |  | inactive
18 | CC1(C)C(O)C(C)(C)C1O (centres undefined) | 4.18% (inactive) | 
19 | Cc1ccc(N(C)C)cc1 |  | inactive
20 | C/C=C/C(=O)CCCC | -0.715% (inactive) | 

Row | SMILES | activity change, negative = cytotoxicity | Potency
21 | CC(C)(c1ccc(O)cc1)c1ccc(O)cc1 | -9.3% (inactive) | 
22 | C=CCCCCCCCC | -0.278% (inactive) | 
23 | CC(C)=O | 0.646% (inactive) | 
24 | O=C(O)[C@@H]1[C@H]2C[C@H]3c4[nH]c5ccccc5c4CCN3C[C@@H]2CC[C@@H]1O | -3.31% [at 42.5 µM] (inactive) | 
25 | C=CC(C)CCC=C(C)C (centres undefined) | 4.59% (inactive) | 
26 | O=C(O)C(=O)Nc1cccc(-c2nn[nH]n2)c1 | -2.82% [at 42.5 µM] (inactive) | 
27 | CN(C)N=Nc1ccccc1 | 0.582% (inactive) | 
28 | OCCOc1ccc(OCCO)cc1 | 2.09% (inactive) | 
29 | CC1=C(CC(=O)O)c2cc(F)ccc2/C1=C\c1ccc(S(C)=O)cc1 (centres undefined) |  | inactive
30 | CC(C)CCCCCCc1ccc(O)cc1 |  | 6.22 µM (active)
31 | C=CCS(=O)(=O)O | 5.27% (inactive) | 
32 | CCCCSCCCC | -2.9% (inactive) | 
33 | CCNc1nc(N)nc(Cl)n1 | -7.15% (inactive) | 
34 | Cc1ccc(N)cc1[N+](=O)[O-] | 0.175% (inactive) | 
35 | Cc1c(C)c2c(c(C)c1O)CCC(C)(COc1ccc(CC3SC(=O)NC3=O)cc1)O2 (centres undefined) | -19% [at 42.5 µM] (inactive) | 
36 | CCCC1O[C@@H]2C[C@H]3[C@@H]4CCC5=CC(=O)C=C[C@]5(C)[C@H]4[C@@H](O)C[C@]3(C)[C@]2(C(=O)CO)O1 (some centres undefined) | -9.35% (inactive) | 
37 | CC(C[N+](C)(C)C)OC(N)=O (centres undefined) | -5.94% [at 42.5 µM] (inactive) | 
38 | O=C(O)CCCCCCCCCCCC(=O)O |  | 30.1 µM (active) and inactive
39 | COc1cc(C(=O)N2CCOCC2)cc(OC)c1OC | 1.21% [at 42.5 µM] (inactive) | 
